Experimental findings from the supplement of paper PMC6555819 are described below.

In this assay the test system is FXR:RXRa (NR concentration 270 nM, RXRa partner concentration 90 nM). The experiment in a line: PBM binding z-score (relative to random genomic background probes); higher = stronger binding; sequences stand for … in GC…GCGATTGACAGCGTAGAATGAAGG
The procedure, abridged: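 Binding z-scores were set against random background probes. The data came from custom Agilent 4×180K protein-binding microarrays carrying double-stranded probes with 34-nt variable regions, incubated 1 h with ligand-free nuclear receptor dimers. Partner-specific antibodies detected binding, and scanned fluorescence was regression-normalized.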
Regarding CCTAGTGGGTCAGGAGGTCACACACCGGATATGA, the PBM binding z-score is 4.27.

CCTACTGGGCAAAAAAGGTCATTGATGCCGATAA returned a PBM binding z-score of 3.26.

For the sequence TCTAGTTCGTCACGGAGGTCACACACGACGGGTA, the PBM binding z-score turned out to be 3.69.

CCTAGTTGGTCAAGGTCACGCACGCTATAGGTAC yielded a PBM binding z-score of 4.95.

In turn, ATATGTAGGTTAGCGGGGGTCATTCAGACTAGGC had a PBM binding z-score of 5.82.

CCTAGATGGTCAGGAGGTCACACACCGGATATGA: the PBM binding z-score amounted to 3.84.

In turn, CCTAGTTGGTCAGGAAGTCACACACCGGATATGA displayed a PBM binding z-score of 0.197.

For the sequence CGTCAAAGTTAAAGGTAACGTAACAGAAAGCAGC, the PBM binding z-score is 0.0396.

CCTACTGGGCCATTCAGAGGTCACTGATCATATG yielded a PBM binding z-score of 1.98.

Sequence TAGCCTCGGTCATTCAGGGGCCAGTATAGAAAGC yielded a PBM binding z-score of 1.19.

For CAAACTAGGCCAAGGTCAAAGTCGGTTTGTGCCA, the PBM binding z-score worked out at 4.09.

Take ATCGAAAGGTCGAGTTGAGTATAGAGAAAGGGAA: the PBM binding z-score came to 4.54.

For the sequence CGTCAAAGTTCAAGGTAAAGTAACAGAAAGCAGC, the PBM binding z-score was determined as 5.75.

Sequence CTATGTAGGTGAAGGGGGTCATTCAGTTTGAAAG returned a PBM binding z-score of 4.41.

Take TCTAGTTGGTCACGGGGGTCACACACGACGGGTA: the PBM binding z-score was found to be 5.12.

Regarding CCTTACGGGTCACTTACAGGTTATAGCATTTGGA, the PBM binding z-score stood at 4.84.

As to CCTACTGGGCCATTCAGAGGTCATCGATCATATG, the PBM binding z-score is 2.91.

As to CAAAATAGGTCAAGAGGTCAAAGTCCGCTTCCCG, the PBM binding z-score was determined as 7.64.

As for TAGCCTAGGTCATGCGGGTCAGTATAGTGTCGGC, the PBM binding z-score was determined as 4.39.

In turn, GCTTACGGGTCAAAGGTTAAAGCATGAATAGAAT displayed a PBM binding z-score of 7.68.

With CGTCCAAGGTCAAAGGTCAGCGAAGAGATGACGG, the PBM binding z-score was found to be 8.78.

Sequence ATCGAAAGGTCGACGAGGTGAGAATACACCGTTT returned a PBM binding z-score of 5.1.

Regarding CGTCCAAGGGCAATGCTAGGTCAGTGAAAGCATT, the PBM binding z-score was 0.683.

In the case of GCTTACGGGTCAAAAGTTATAGCATGAATAGAAT, the PBM binding z-score worked out at 5.09.

Regarding CCTACTGGGCCACGAAAGGTGATTGATTCAGTGA, the PBM binding z-score is -0.0481.

Sequence CTATGTAGGTTAAGGGGGTCATTGAGTTTGAAAG gave a PBM binding z-score of 5.19.

As for ATCGAAAGGTCGTGAGGTGAGTTTACAGAAAGGC, the PBM binding z-score turned out to be 5.54.

In turn, TCTACTTGGTCACGGAGGTCACACACGACGGGTA registered a PBM binding z-score of 3.59.

For the sequence TCGAGTAGGTTACGGGGGCGTTCAGGGATGAAGA, the PBM binding z-score amounted to 1.63.

For the sequence TATACAGGATCAAAGGCCAGAGTACGAATGTCGA, the PBM binding z-score came out at 0.361.

Regarding CCTAGTTGGTCAAGGTCCCACACGCTATAGGTAC, the PBM binding z-score came out at 0.27.

The sequence CCCAGTAGGTTACGAGGGGGCATTCAGTGCGAAT came in with a PBM binding z-score of 2.52.

AGAATGGGGTTATTAAGATCAGGGAATTGCGGTC registered a PBM binding z-score of 3.03.

Sequence ATCGAAAGGTCGTGAAGTGAGTATACAGAAAGGC returned a PBM binding z-score of 4.52.

In turn, GCTGCTAGGTCAGGTTGGTCAGCTAACGGGTACG gave a PBM binding z-score of 1.01.

CCTTACGGGTCACTGACAGCTTATAGCATTTGGA returned a PBM binding z-score of 5.14.

The sequence AGAATGAGGTTAGCAAAGATCAGGGAAACGCTTG returned a PBM binding z-score of 0.688.

Turning to CCTAGTTGGTCAGGGGGTCACACACCGGATATGA, the PBM binding z-score came to 4.51.

AGTCGGAGGACAAAGGTCAGAGCTACGCCAGTGA displayed a PBM binding z-score of 3.97.
